Source: PubChem
CHRM1 agonist = human M1 muscarinic receptor agonists, primary screen, Fluo-8 calcium fluorescence, CHO-K1 cells, HTS. Muscarinic acetylcholine receptor M1 (Homo sapiens), P11229. CHO-K1 hM1, agonist mode; 0% DMSO, 100% acetylcholine EC100. activation, % at 3 µM. 360,000 compounds, 0.33% hits. AID 588814, 2011;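 active = activation above the run's mean compound activation plus 3 SD, cut at about 16% in these data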;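 also: peak over basal fluorescence ratio within a 140 s kinetic read after compound addition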
Target sequence (P11229 whole entry, looked up): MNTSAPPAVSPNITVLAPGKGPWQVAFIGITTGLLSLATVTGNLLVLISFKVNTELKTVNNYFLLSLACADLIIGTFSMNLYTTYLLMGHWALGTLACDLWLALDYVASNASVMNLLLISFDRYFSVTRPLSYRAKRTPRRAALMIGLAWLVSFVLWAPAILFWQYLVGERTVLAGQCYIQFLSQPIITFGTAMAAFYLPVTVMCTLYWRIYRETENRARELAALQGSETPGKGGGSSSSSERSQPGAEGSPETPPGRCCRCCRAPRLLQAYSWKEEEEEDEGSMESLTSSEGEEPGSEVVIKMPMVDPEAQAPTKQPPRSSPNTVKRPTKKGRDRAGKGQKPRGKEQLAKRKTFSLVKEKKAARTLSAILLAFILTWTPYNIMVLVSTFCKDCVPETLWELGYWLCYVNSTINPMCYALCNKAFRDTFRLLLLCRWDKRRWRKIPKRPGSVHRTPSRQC
M1 ag parental = counter-screen for M1 agonists: effect in parental CHO-K1 cells | Fluo-8 calcium fluorescence; scaled to maximal ATP response, vehicle zero | activation, % at 3 µM | 360,000 compounds, 0.48% hits | AID 602248, 2012; in the data active = activation above about 15%;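 also: untransfected CHO-K1 host cells lacking M1 receptor as counterscreen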
M1 antag = human M1 muscarinic receptor antagonists, primary screen, CHO-K1 cells, Fluo-8 calcium fluorescence, 1536-well | Muscarinic acetylcholine receptor M1 (Homo sapiens), P11229 | CHO-K1 hM1, ACh EC80 antagonist | inhibition, % at 3 µM | 360,000 compounds, 1.3% hits | AID 588852, 2011;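 active = percent inhibition above its own plate's cutoff, namely the mean of that plate's compound wells plus 3 SD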;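 also: peak over basal fluorescence ratio during 140 s after agonist addition; 0% = ACh EC80 plus DMSO and 100% = DMSO alone without agonist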
CHO-K1 Ca PAM = nonselective calcium activators in parental CHO-K1 cells, primary screen, counter-screen for M1 PAM project, cell-based, Fluo-8 calcium fluorescence, full deck, 1536-well; ATP EC20; 0% at ATP EC20, 100% at ATP max; activation, % at 3 µM; 360,000 compounds, 0.02% hits; AID 602247, 2012;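 active = activation above the run cutoff, the mean activation of all test compounds plus 3 SD, cut at about 40% in these data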;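 also: peak over basal fluorescence ratio in a 140 s read after ATP addition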
CHO-K1 Ca antag = M1 antagonist counterscreen hit in parental CHO-K1 cells; 360,000 compounds, 0.6% hits; inhibition, % at 3 µM; ATP-induced calcium, Fluo-8 fluorescence; AID 602250;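 active = inhibition above a per-plate cutoff, the plate's mean sample inhibition plus 3 SD, cut at about 24% in these data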;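 also: 0% = DMSO plus EC80 ATP and 100% = DMSO alone without ATP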
M1 PAM = human M1 muscarinic receptor positive allosteric modulators, primary screen, CHO-K1 cells, Fluo-8 calcium fluorescence, 1536-well; CHO-K1 hM1, ACh EC20; 0% = ACh EC20, 100% = maximal ACh; activation, % at 3 µM; 360,000 compounds, 0.088% hits; AID 588819, 2011; in the data active = activation above about 19%, passing the limit was not always enough
* hit, by the source's call; . = no result given. A selection: hits, their analogues and other compounds. The true share with any hit is near 2.3%.

SMILES | CHRM1 agonist | M1 ag parental | M1 antag | CHO-K1 Ca PAM | CHO-K1 Ca antag | M1 PAM
CC(C)(C)C(=O)Nc1nnc([C@H]2C[C@H](O)[C@@H](CO)O2)s1 | 0.1 | 0.9 | -12.9 | 9.1 | 12.8 | 10.1
CC(C)[N+](C)(C)CC(O)CN(c1ccccc1)c1ccccc1 (stereo not drawn) | -8.5 | 0.0 | 85.5* | 6.8 | -4.9 | -28.0
CC1(C)CC[C@]2(C(=O)O)CC[C@]3(C)C(=CC[C@@H]4[C@@]5(C)CC[C@H](O[C@@H]6O[C@H](C(=O)O)[C@@H](O)[C@H](O[C@@H]7OC[C@H](O)[C@H](O)[C@H]7O)[C@H]6O)C(C)(C)[C@@H]5CC[C@]43C)[C@@H]2C1 | 1.6 | -0.1 | 19.4 | -16.5 | 24.3* | -8.5
COc1cc(/C=C2\SC(=S)N(C(C(=O)O)c3ccccc3)C2=O)ccc1O (stereo not drawn) | 17.3* | 29.2* | 5.7 | -14.8 | 6.6 | -8.7
Cc1n[nH]c2c([N+](=O)[O-])c(=O)[nH]c(=O)n12 | -1.3 | 0.2 | -8.8 | 0.8 | -4.3 | 0.8
CCOC(=O)C1=C(C)Nc2nc3ccccc3n2C1c1ccc(O)cc1 (stereo not drawn) | -0.9 | 0.4 | -2.6 | 0.3 | -6.1 | 1.8
CN(C)c1ncc(CN2CCC(CO)(CCCc3ccccc3)CC2)s1 | 20.4* | 0.2 | -11.1 | -1.8 | -7.6 | 3.5
O=C(Cn1cnc([N+](=O)[O-])c1)Nc1ccc(Cl)cc1Cl | 0.2 | 0.9 | -5.6 | 13.7 | 5.1 | 6.9
COc1cc(-c2cc3nc4ccccc4n3c(N)c2C#N)cc(OC)c1OC | -1.3 | 6.6 | 36.9* | 0.2 | 2.2 | -13.7
O=C(COC(=O)c1ccc(F)cc1F)Nc1ccc2c(c1)OCO2 | -0.1 | 0.1 | -14.3 | -11.2 | -3.9 | 16.4
O=S(=O)(Nc1ccc(-c2csc(-c3ccccc3)n2)cc1)c1ccc(F)cc1 | -3.6 | 1.2 | -11.6 | 15.1 | -16.6 | 6.8
CCCS(=O)(=O)NC(=O)C1(C)CCN(C(=O)c2ccc(C#N)cc2)C1 (stereo not drawn) | 0.6 | 0.8 | -14.4 | 20.1 | -13.8 | 7.9
CC1CC(C)CN(CCCCOc2ccc([N+](=O)[O-])cc2)C1 (stereo not drawn) | -8.1 | 0.8 | 24.0* | 21.3 | -10.3 | -24.1
Cc1cc2nc(C)c(=O)n(C)c2cc1C | -5.8 | 0.2 | -12.9 | 1.8 | -0.6 | 9.9
COC(=O)c1ccc(CSc2nc3c(c(=O)[nH]2)CCC3)cc1 | -1.1 | 0.6 | -5.9 | 1.1 | 10.3 | 5.6
CC(C)[C@H](NC(=O)c1c(F)cccc1F)C(=O)Nc1cccc(Br)c1 | -2.4 | 19.1* | -5.8 | 3.4 | 5.5 | 4.9
Cn1cc(-c2coc3c(C(=O)NCc4cccc(Cl)c4)cccc23)cn1 | -0.3 | 4.3 | -7.5 | 5.5 | -10.3 | -1.6
COc1cc(-c2n[nH]c(=S)n2/N=C/c2cccn2C)cc(OC)c1OC | 64.1* | 22.4* | 38.6* | 2.3 | -1.3 | -25.6
CN(C)C(CNC(=O)c1cccc(S(=O)(=O)N2CCN(c3ccc(F)cc3)CC2)c1)c1ccccc1 (stereo not drawn) | 1.7 | 7.2 | 4.8 | -15.5 | -6.9 | -5.6
CCOC(=O)/C(=C\C=C1/Sc2ccccc2N1CC)C(C)=O | 46.9* | 37.9* | 25.1 | -2.4 | 18.2 | -13.4
NC(=O)c1cccc(-c2ccnc3c2CC(C(=O)NCc2ccccc2)O3)c1 (stereo not drawn) | -2.5 | 0.2 | -15.9 | 4.7 | -3.3 | 8.2
CC1=NN(c2ccccc2)C(=O)C1CCC#N (stereo not drawn) | -4.0 | 0.2 | -9.5 | 0.8 | -6.3 | 2.1
CCCCn1nnnc1C(c1ccnc2ccccc12)N1CCN(C/C=C/c2ccccc2)CC1 (stereo not drawn) | -6.5 | 0.4 | 79.9* | -4.8 | -8.9 | -27.0
CCOC(=O)c1ccc(NC(=S)NCCc2ccc(F)cc2)cc1 | 1.2 | 22.7* | 21.2 | -5.4 | 28.1* | -22.8
Clc1ccc(-c2cc3nc(NCc4cccc(Cl)c4)ccn3n2)cc1 | -1.4 | -0.3 | -9.2 | 13.8 | -9.6 | 3.4
SMILES | CHRM1 agonist | M1 ag parental | M1 antag | CHO-K1 Ca PAM | CHO-K1 Ca antag | M1 PAM
CCOC(=O)COc1cc2c3c(c(=O)oc2cc1C)CCCC3 | -5.0 | 2.7 | 47.7* | 15.1 | 4.6 | -22.3
CCN1CCCC1CNCc1ccccc1OCc1ccc(F)cc1 (stereo not drawn) | -8.7 | 0.1 | 31.7* | 1.0 | -1.1 | -19.9
CC(C)C[C@H]1CN(CCCC[C@H]2CNC(=O)C(=O)N2CCc2ccc(O)cc2)C(=O)C(=O)N1CCC1CCCCC1 | . | 0.7 | . | 18.7 | -13.4 | .
Cn1cccc1/C=N/n1c(-c2ccco2)n[nH]c1=S | -5.3 | 1.0 | 4.0 | -3.4 | 7.7 | 1.4
CCCCn1nnnc1C(c1ccccc1)N1CCN(c2cc(C)ccc2C)CC1 (stereo not drawn) | . | -0.1 | . | 10.9 | -19.0 | .
COCc1nc(-c2ccc(-c3ccccc3)nc2OC)no1 | -2.7 | 0.4 | -19.9 | 15.9 | -2.7 | 7.9
Cc1ccc(C(=O)Cn2cnc3ccccc3c2=O)cc1 | -1.8 | 0.3 | -24.3 | 30.1 | -15.9 | -5.3
O=C(OCC#CCSc1nnc(-c2ccncc2)o1)c1cccs1 | -7.7 | 17.4* | 1.1 | 18.0 | -6.2 | 5.0
Cc1cccc(S(=O)(=O)NC(=O)C2(C)CCN2C(=O)CCC2CCCC2)c1 (stereo not drawn) | -1.7 | 0.1 | -12.1 | 15.3 | -9.9 | 10.7
CC(C)c1ccc(NC(=O)C2(C)Cc3c(-c4ccccc4)ccnc3O2)cc1 (stereo not drawn) | -4.3 | 0.5 | -3.3 | 11.5 | -2.5 | -1.4
CCCCNC(=O)c1ccc2nc(CC)c(N(CCC(C)C)CCN(C)C)n2c1 | 22.2* | 1.0 | -12.4 | 8.0 | 0.8 | 0.7
COc1ccccc1CCNC(=O)C(=O)c1cn(CC(=O)N2CCCC2)c2ccccc12 | -4.6 | 2.1 | -6.3 | 20.9 | -11.3 | 11.8
Cc1cccc(OCc2n(CC(=O)OC3CC(C)CCC3C(C)C)c3ccccc3[n+]2C)c1 (stereo not drawn) | -6.9 | 8.8 | 38.4* | 13.8 | 13.5 | -31.2
O=C1NC(=S)S/C1=C\C=C\c1ccc([N+](=O)[O-])o1 | 17.5* | 25.9* | 55.3* | 1.7 | 43.6* | -4.9
Cc1c(CCOC(=O)C23CC4CC(CC(C)(C4)C2)C3)sc[n+]1Cc1ccccc1 | -5.4 | -0.6 | 99.8* | -3.9 | 12.4 | -22.7
O=C(c1cccc(C(F)(F)F)c1)N1CCC(O)(CS(=O)(=O)Cc2ccc(Cl)cc2)CC1 | 0.2 | 0.2 | 6.9 | -9.7 | 28.6* | -4.8
CC(C)(C)c1ccc(C(=O)N2CCC(=O)N(C(COCc3ccccc3)Cc3ccccc3)CC2)cc1 (stereo not drawn) | -5.2 | 2.4 | 33.0* | -12.9 | -1.0 | -21.6
